Screens from PubChem BioAssay.
Compounds with a hit are over-represented: about 11% of the library has one in this group of screens.
Pf growth 96h: P. falciparum growth inhibition at 96 hours | P. falciparum luciferase reporter growth, 96 h | Potency, µM (highest dose often 28.7 µM), for inactives: top-dose activity change, negative = inhibition, actives largely listed as inhibitors | AID 504834 | 320,000 compounds, 6.9% hits
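Compounds incubated with erythrocytes infected by luciferase-expressing P. falciparum (2% hematocrit, 0.05% parasitemia final) for 96 hours, 37 C in 5% CO2. Growth inhibition scored as decreased luciferase luminescence.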
Pf growth 48h: inhibits P. falciparum growth in the first generation, 48 h. P. falciparum luciferase growth in erythrocytes, 48 h. Potency, µM (highest dose often 28.7 µM), without a hit: at the top dose activity change, negative = inhibition, most hits filed as inhibitors. 310,000 compounds, 5.9% hits. AID 504832
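Firefly luciferase activity from engineered P. falciparum reports growth; inhibitors lower the luminescent signal. Cultures contained 2% hematocrit erythrocytes at 0.1% final parasitemia.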
AMA1-RON2 inh: disrupts binding of P. falciparum AMA1 to RON2. AlphaScreen AMA1-biotinylated RON2 peptide binding. AID 720542. Potency, µM (titrated, usually from 58.2 µM), for the others: at the highest dose activity change, negative = inhibition, actives largely listed as inhibitors. 360,000 compounds, 0.2% hits;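 also: 0% = vehicle wells and -100% = peptide control; nearly all actives have a fitted effect of over 45% in size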
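AMA1 (3D7) with his tag at 25 nM final met compounds first, then biotinylated RON2 peptide at 25 nM; detection used donor plus acceptor beads, 10 µg/mL apiece, read by AlphaScreen after 30 min at room temperature.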
HCV inhibitor: blocks hepatitis C virus | Huh7.5.1 HCVcc-Cre infection, luciferase reporter, 44 h | Potency, µM (doses to about 41.8 µM), for the others: at the top dose activity change, negative = inhibition, usual class: inhibitors | 340,000 compounds, 3.4% hits | AID 651820
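Seed cells (1,000/well) for 4 h; treat with compound and infect with HCVcc-Cre, moi about 0.5. Incubate 44 h, then detect luciferase activity.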
* hit, by the source's call; i = inactive; u = inconclusive; x = no result shown; [ ] = remark or other dose. Calls follow the shape of the dose curve; as a rule, active = well fitted curve in the direction sought with a large enough effect; inconclusive = small, poorly fitted or top-dose-only effect, or another doubt; inactive = no such curve, though single readings can be large; an effect the other way counts as inactive or inconclusive. Unless noted, % is scaled to controls: 0 for no effect and ±100 for the full control effect; potency is read from the fitted curve at half-maximal effect.

SMILES	Pf growth 96h	Pf growth 48h	AMA1-RON2 inh	HCV inhibitor
c1ccc(COC(CN2CCCCCC2)CN2CCCCCC2)cc1	-26.7%	u	4.5%	10µM*
Cc1ccc(NC(=S)NNc2ncc(C(F)(F)F)cc2Cl)cc1	10.4µM*	u	37.9%	u
COc1cc2c(cc1OC)/C(=C/C(=O)c1ccc(F)cc1)NCC2	11.7µM*	u	-4.7%	u
CN1C(=O)N(C)C(=O)C2(Cc3cc(NC(=O)c4ccccc4Cl)ccc3N3CCCC32)C1=O (stereo not given)	5.22µM*	u	7.5%	-20.8%
C[C@H]1C[C@@H]2[C@H]3CCC4=CC(=O)C=C[C@@]4(C)[C@@]3(Cl)[C@@H](O)C[C@]2(C)[C@]1(OC(=O)c1ccco1)C(=O)CCl	2.03µM*	4.55µM*	x	x
Cc1cccc(-n2c(SCC(=O)O)nc3sc4c(c3c2=O)CCCC4)c1	33.1%	-8.1%	3.9%	7.6%
Cc1noc(C)c1COc1ccc(C(=O)OCC(=O)N2c3ccccc3NC(=O)C2(C)C)cc1	u	x	-5.0%	-29.7%
O=C1C(NS(=O)(=O)c2cccs2)=C(N2CCN(c3cccc(Cl)c3)CC2)C(=O)c2ccccc21	x	11.7µM*	u	2.2%
CC(C)[C@H](NC(=O)N1c2ccccc2NC(=O)[C@@H]1C(C)C)C(=O)N[C@@H](Cc1ccccc1)C(=O)O	u	-1.6%	0.0%	16.2%
CN(CCOc1ccccc1)S(=O)(=O)c1ccc2oc3ccccc3c2c1	34.5%	-0.4%	-9.5%	-32.1%
CC1CCN(c2ccccc2NC(=O)c2ccc([N+](=O)[O-])o2)CC1	32.4%	u	-4.1%	-26.3%
CC(=O)Nc1ccc(OCC=C(Cl)Cl)cc1	2.1%	-24.0%	17.6%	-11.6%
CC(=O)c1ccc(Oc2cc(C)nc(NCc3ccccc3)n2)cc1	u	u	1.7%	12.6µM*
O=C(COc1coc(CN2CCN(c3cccc(Cl)c3)CC2)cc1=O)NC1CCCC1	u	9.28µM*	1.2%	u
O=C(C(=Cc1ccccc1)CN1CCCCC1)c1ccccc1	x	x	-6.1%	2.24µM*
COc1ccc(NC(=O)C/C(C)=N/NC(=O)C(=O)NC2CCCCC2)c(OC)c1	u	6.5%	24.0%	10.7%
O=C(CSc1ncnc2c1sc1ccccc12)Nc1ccc(Br)cc1	13.1µM*	-2.1%	22.6%	-27.1%
CCOC(=O)c1c(NC(=O)Cn2nc(C(F)(F)F)cc2C)sc(C)c1C	-16.0%	-8.4%	-11.5%	u
CCOc1ccc(NC(=O)c2ccc(OCC3CCCO3)cc2)cc1S(=O)(=O)N(CC)CC (stereo not given)	10.4µM*	10.4µM*	-9.4%[11.6 µM]	u
O=C(CSc1ncnc2c1nnn2Cc1ccccc1F)NCC1CCCO1 (stereo not given)	u	14.7µM*	9.2%	2.1%
S=c1[nH]nc(-c2cccc(Cl)c2)n1/N=C/c1ccc(-c2ccccc2Br)o1	u	10.4µM*	51.7%	-29.5%
O=C(Cc1ccc(F)cc1)N/N=C/c1ccncc1	-2.5%	12.1%	0.9%	4.0%
O=C(Nc1cc(S(=O)(=O)N2CCCCC2)ccc1Cl)c1ccc(F)cc1	u	u	8.6%	u
COc1ccc(-c2cc(C(=O)Oc3ccc([N+](=O)[O-])cc3)c3ccccc3n2)cc1	13.1µM*	-3.8%	-3.4%	36.5%
COc1ccc(CCn2c(=N)c(C(=O)NC3CCCCC3)cc3c(=O)n4ccccc4nc32)cc1	u	0.928µM*	-10.3%	u
SMILES	Pf growth 96h	Pf growth 48h	AMA1-RON2 inh	HCV inhibitor
COc1ccccc1-c1cc(C(=O)NC2CCN(C)CC2)c2ccc(Cl)c(C)c2n1	u	9.28µM*	-11.1%	-4.7%
CCCCCNc1nc(N2CCCC2)c2c(c1C#N)CCN(C)C2	0.4%	4.15µM*	u	u
CC1(C)C(=O)C=CC(=O)C(C)(C)C(=O)C=CC(=O)C(C)(C)C2=CC=C(O2)C(C)(C)C(=O)C=CC1=O	x	x	5.8%	u
COc1cccc(-c2sc3ccc(OC)cc3c2-c2ccc(OCCN(C)C)cc2)c1	x	x	14.1µM*	u
CCS(=O)(=O)N1CCC(C(=O)Nc2ccc3c(c2)CCC3)CC1	u	-17.8%	16.1%	11.3%
N=c1c2c(n(Cc3ccc(Br)cc3)c3c1CCC3)CCCC2	0.0329µM*	0.0928µM*	2.1%	u
COc1ccc(C(=O)OCC(=O)NC2CCCC2)c(OC)c1	53.5%	42.2%	0.5%	-8.1%
C[C@H]1CN([C@@H](C)CO)C(=O)Cc2cc(NC(=O)Cc3ccccc3)ccc2O[C@H]1CN(C)C(=O)Nc1cccc2ccccc12	x	x	12.9%	-2.5%
CCCCCCN(C(=O)CCCCCN1C(=O)NC(c2ccc(-c3ccccc3)cc2)C(C(=O)OCc2ccccc2)=C1C)C(C(=O)NCCCC)c1cccc(C(=O)OC)c1 (stereo not given)	1.65µM*	1.85µM*	x	x
Cn1c(N2CCCC2)nc2c1c(=O)n(Cc1ccc(Cl)cc1)c(=O)n2C	u	u	-27.4%	u
O=C(COC(=O)c1ccccc1S(=O)(=O)N1CCCCC1)NCC(F)(F)F	13.1µM*	-12.2%	1.3%	-3.2%
CCCCNC(=O)c1sc(=S)n(-c2ccccc2OC)c1N	u	1.9%	-4.7%	-15.7%
COc1ccccc1C(C)NS(=O)(=O)c1cccs1 (stereo not given)	2.3%	16.1%	x	x
O=C(CCc1nnc(CCCc2ccccc2)o1)NCC(F)(F)F	0.5%	14.6%	-3.4%	28.4%
CCCCCCSc1ccc([C@@H]2[C@@H]3C(=O)N(C)C(=O)[C@@H]3[C@]3(C(=O)OC)CCCCN23)cc1	x	x	0.0%	7.3%
O=C1NC[C@H](CCCCN2C[C@H](Cc3ccccc3)N(CCc3ccc(O)cc3)C(=O)C2=O)N(CC2CCCCC2)C1=O	x	x	0.3%	x
Cc1cccc(CC2SC(N)=NC2=O)c1 (stereo not given)	0.2%	-18.1%	-12.8%	6.8%
N/C(=N\OC(=O)C(c1ccccc1)c1ccccc1)c1ccccn1	15.3%	13.1µM*	68.5%	-16.9%
CCc1cc(=O)oc2c3c(cc(OCC(=O)NCCN4CCOCC4)c12)OC(C)(C)CC3	9.28µM*	u	-1.0%	u
CCC1Oc2ccc(C)cc2N(CC(=O)N(Cc2ccncc2)Cc2ccco2)C1=O (stereo not given)	4.8%	11.7µM*	-8.6%	-4.7%
Cc1nc2ccccc2c(=O)n1C1CCCCCC1	20.0%	u	0.1%	0.9%
CC(C)c1c(O)ccc2c1CC[C@H]1C(C)(C)CCC[C@]21C	x	x	-5.7%	2µM*
O=c1[nH]c(NCc2ccco2)nnc1Cc1ccccc1Cl	9.9%	-14.5%	12.4%	7.8%
CC(C)c1[nH]nc2c1C(c1cccc(OC(=O)N3CCOCC3)c1)C(C#N)=C(N)O2 (stereo not given)	11.7µM*	-21.3%	10.5%	0.4%
Cc1nc2ccccc2c2c(N)c3ccccc3n12	8.28µM*	u	-7.8%	-29.5%
Nc1nonc1NC(=O)CSc1nc2ccccc2s1	10.4µM*	19.1%	0.4%	17.9%
CCOCCCNC(=O)c1ccc(OC2CCN(C(C)=O)CC2)c(OC)c1	21.0%	u	-16.5%	7.3%
COc1ccc(Oc2nc(-c3ccccn3)nc3ccccc23)cc1	0.37µM*	1.65µM*	99.4%	12.6µM*
